Structures are written as SMILES. The campaign covered roughly 220,000 compounds. About 16,000 (7.3%) were called active. A call without a number means that no potency is given here. Roughly 25% stayed inconclusive and do not appear here. Only a selection was taken, and actives are over-represented in it overall. Unmarked numbers belong to inactive results. Calls follow the shape of the dose curve; as a rule, active = well fitted inhibition curve with a large enough effect (not every such curve was filed as active); inconclusive = small, poorly fitted or top-dose-only effect, or another doubt; inactive = no such curve, though single readings can be large or run the other way.
Potency is read from the fitted curve at half-maximal effect.

The target of the experiment is Aldehyde dehydrogenase 1A1 (Homo sapiens) (UniProt P00352). Kind of experiment: qHTS Assay for Inhibitors of Aldehyde Dehydrogenase 1 (ALDH1A1). To be noted: Purified ALDH1A1, NADH fluorescence, propionaldehyde substrate; series mostly up to 75.3 µM.
Sequence of Aldehyde dehydrogenase 1A1 (Homo sapiens) (P00352 whole entry, looked up): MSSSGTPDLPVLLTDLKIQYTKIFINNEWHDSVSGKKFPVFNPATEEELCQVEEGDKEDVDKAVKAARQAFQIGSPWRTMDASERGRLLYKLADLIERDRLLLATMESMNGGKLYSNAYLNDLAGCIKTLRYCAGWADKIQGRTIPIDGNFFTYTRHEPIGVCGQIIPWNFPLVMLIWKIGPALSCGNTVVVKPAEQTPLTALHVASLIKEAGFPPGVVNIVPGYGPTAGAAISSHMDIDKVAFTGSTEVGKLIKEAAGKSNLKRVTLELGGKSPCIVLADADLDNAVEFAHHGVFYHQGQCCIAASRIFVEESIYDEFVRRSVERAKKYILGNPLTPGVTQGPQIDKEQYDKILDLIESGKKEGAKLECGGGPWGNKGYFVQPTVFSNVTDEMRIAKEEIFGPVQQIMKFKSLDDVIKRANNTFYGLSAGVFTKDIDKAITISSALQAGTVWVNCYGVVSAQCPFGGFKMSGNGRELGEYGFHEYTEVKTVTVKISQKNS
For the compound `COC(=O)c1nc(NC(=O)c2ccc(F)cc2)n[nH]1`, the Potency result was “inactive”. Turning to `C#CCN1C(=O)C(O)(CC(=O)c2cc(OC)ccc2OC)c2ccccc21` (stereo unspecified), the Potency is 3.55 µM (active). Same read-out and setting: as for `CC1(C)CC(=O)C2=C(C1)Nc1cc(C(=O)c3ccccc3)ccc1NC2c1ccccn1` (stereo unspecified), the entry is “inactive”; as for `O=C(CNS(=O)(=O)c1cccc(C(F)(F)F)c1)Nc1ccccc1F`, 31.6 µM (active); as for `O=C(CCc1ccc(S(=O)(=O)N2CCOCC2)cc1)NN=C1CCCCCCC1`, “inactive”.

For the compound `O=C(CSc1nc2ccccc2[nH]1)N/N=C/C=C\c1ccccc1[N+](=O)[O-]`, the Potency was 5.01 µM (active). For `CC(C)CC(=O)NC(=S)Nc1ccc(F)cc1F`, the Potency result is “inactive”. In the case of `Cc1ccnc(Nc2nc3ccccc3s2)n1`, the Potency result is “inactive”. The same measure, in the same setting: then `OCC1(CCc2ccccc2)CCN(Cc2ccc3nsnc3c2)CC1`, with 8.91 µM (active); and `CC1(C)Cc2cccc(OCC(N)=O)c2O1`, with “inactive”; and `COc1ccccc1CSc1ncc(-c2ccc([N+](=O)[O-])cc2)[nH]1`, with 28.2 µM (active). Still for that read-out and setting: as for `CC1CCCC(C)N1/N=C/c1ccccc1OC(F)F` (stereo unspecified), the entry is “inactive”; as for `COc1cc(CN2CC(C)CC(C)C2)cc([N+](=O)[O-])c1O` (stereo unspecified), “inactive”. Same read-out and setting: as for `COc1ccc(NC(=O)N2CCC(Cc3ccccc3)CC2)cc1`, the entry is “inactive”; as for `COc1cc(C(=S)NCc2ccccc2)cc(Br)c1O`, 1.78 µM (active); as for `CCC(C(=O)OCC(=O)Nc1ccc(C(=O)Nc2ccc(OC)cc2)cc1)c1ccccc1` (stereo unspecified), “inactive”. Turning to `Cc1ccc(SCCC(=O)Nc2cc(C)on2)cc1`, the Potency result is “inactive”.

For `COc1ccc(-c2nc(CS(=O)CC(=O)N3CCc4ccccc4C3)c(C)o2)cc1` (stereo unspecified), the Potency was 25.1 µM (active). `COc1cccc(CC2(CO)CCN(Cc3cnc(-c4cccc(C)c4)nc3)CC2)c1`: the Potency result is “inactive”. Same read-out and setting: as for `COc1cc(/C=N\NC(=O)C2C(=O)NCC2c2ccccc2)cc(OC)c1O` (stereo unspecified), the entry is “inactive”.

For the compound `CN(C)c1ccc(-n2cccc2/C=C2/SC(=Nc3ccc(F)cc3)NC2=O)cc1`, the Potency entry was “inactive”. Same read-out and setting: then `CSCC(=O)N1CCCC(C(=O)c2cc(F)ccc2F)C1` (stereo unspecified), with 10 µM (active). For the compound `COc1ccc(-c2nn(-c3ccccc3)cc2/C=C\C(=O)Nc2ccc(C(=O)O)cc2)cc1`, the Potency entry was “inactive”.

On to `Cc1ccc2nc(-c3ccncc3)cc(C(=O)Nc3ccc4c(c3)OCCO4)c2c1`, for which the Potency entry was “inactive”. For `CCOc1cnc(C(=O)NNC(=O)c2ccccc2Br)o1`, the Potency result is “inactive”.

As for `c1ccc(-c2ccccc2OCCN2CCCCC2)cc1`, the Potency result is “inactive”. On the same count and under the same terms, as for `CC(OC(=O)CNS(=O)(=O)/C=C/c1ccccc1)C(=O)Nc1ccc(S(=O)(=O)N2CCCC2)cc1` (stereo unspecified), the figure is 1.26 µM (active); as for `C=CCn1cc(C(=O)NCc2ccc(Cl)cc2)c(=O)c2cc(S(=O)(=O)N(CC)CC)ccc21`, “inactive”; as for `CCCN(CC(=O)Nc1ccc(OC)c(OC)c1)CC(=O)Nc1ccc(F)c(F)c1F`, “inactive”. For `CC(=O)Nc1ccc(S(=O)(=O)Oc2ccc(/C=N/N=C3/NC(=O)C(CC(=O)O)S3)cc2)cc1` (stereo unspecified), the Potency entry was “inactive”. `O=S(=O)(Cc1ccccc1)c1nc2ccccc2n1Cc1ccccn1`: the Potency entry is “inactive”. Still for that read-out and setting: as for `CCc1ccc(NC2Nc3cc(C)nn3S2)cc1` (stereo unspecified), the figure is 10 µM (active); as for `COC(=O)CSc1nccc(-c2cccs2)n1`, “inactive”. On the same count and under the same terms, then `CCC1(C)Cc2c(sc3[nH]c(=S)n(Cc4ccccc4)c(=O)c23)CO1` (stereo unspecified), with “inactive”. Same read-out and setting: then `CCN(CC)C(=O)CSc1nnc(-c2cnccn2)n1-c1ccc(C)cc1`, with “inactive”; and `COC(=O)C1C(=O)NCC1c1ccc(C)cc1` (stereo unspecified), with “inactive”. On to `CCc1ccc(C2C(C#N)=C(N)Oc3n[nH]c(CC(=O)OC)c32)cc1` (stereo unspecified), for which the Potency result is “inactive”. Consider `CC(C)(C)n1nc2c(c1NC(=O)c1cc3ccccc3o1)CSC2`, for which the Potency result was “inactive”. Still for that read-out and setting: then `O=C(CSc1nnc(-c2ccco2)n1CC1CCCO1)c1ccccc1` (stereo unspecified), with 25.1 µM (active); and `CC(=O)NC(CC(=O)O)c1ccc(F)cc1` (stereo unspecified), with “inactive”; and `COc1cc(OC)c2c(-c3cccc(-c4cccc(N)c4)c3)cc(=O)oc2c1`, with “inactive”. Still for that read-out and setting: then `CC(=O)c1c(C)[nH]c(C(=O)Nc2cc(S(=O)(=O)N(C)C)ccc2C)c1C`, with “inactive”; and `CCOC(=O)CSc1nnc(CNC(=O)c2cccs2)n1-c1ccccc1`, with “inactive”.

Regarding `Cc1ccc(S(=O)(=O)Cc2cc(-c3ccc(Cl)cc3)no2)cc1`, the Potency result is “inactive”. On to `O=C(CSc1nc2ccccc2[nH]1)c1cccs1`, for which the Potency entry is “inactive”. Still for that read-out and setting: then `O=C(N/N=C/c1ccco1)c1ccc(NC(=O)C2CC2)cc1`, with “inactive”. Regarding `COC(=O)C1=C(C(=O)OC)[C@@H]2N(C)c3ccccc3[C@@]23C[C@@H](C(=O)OC)N(S(=O)(=O)c2ccc(Br)cc2)C3=N1`, the activity, negative = inhibition is 6.9% [at 13.5 µM].

On to `Cc1cccc(N2CCN(C(=O)c3ccccc3NC(=O)C3CCCCC3C(=O)O)CC2)c1` (stereo unspecified), for which the Potency result is “inactive”. Same read-out and setting: as for `CC(NC(=S)NC1CCCCC1)C(c1ccccc1)N1CCOCC1` (stereo unspecified), the entry is “inactive”; as for `Nc1ccc(OCC(O)C[n+]2ccc(CCS(=O)(=O)[O-])cc2)cc1` (stereo unspecified), “inactive”; as for `C=C(Cl)COC(=O)C1C2C=CC(C2)C1C(=O)O` (stereo unspecified), 17.8 µM (active).

In the case of `Cn1cnnc1Sc1ccc(S(C)(=O)=O)cc1[N+](=O)[O-]`, the Potency entry was “inactive”. As to `COc1cccc(NC(=O)CN(C)S(=O)(=O)c2ccc(C)cc2)c1`, the Potency entry is “inactive”. Still for that read-out and setting: as for `Cc1cc(C)n(-c2nc(SCC(=O)N3CCCC3)c3c4c(sc3n2)CCCC4)n1`, the figure is 14.1 µM (active); as for `O=C(Nc1cccc(Cl)c1)c1cc([N+](=O)[O-])ccc1N1CCN(CCO)CC1`, “inactive”; as for `O=C(CCNC(=O)Cn1ccc2ccccc2c1=O)NCCC1=CCCCC1`, “inactive”. Consider `Cc1cccc(N2C(=O)CC(SC(N)=Nc3ccccc3)C2=O)c1` (stereo unspecified), for which the Potency result was “inactive”. Turning to `CCOc1ccc(-n2c(SCC(=O)NC3CCS(=O)(=O)C3)nnc2-c2cccnc2)cc1` (stereo unspecified), the Potency entry is “inactive”. Same read-out and setting: as for `COc1cccc(C(=O)Nc2cccnc2)c1OC`, the entry is “inactive”; as for `c1csc(-c2nnc(COc3ccc4c(c3)OCO4)o2)c1`, “inactive”. Still for that read-out and setting: then `CC(C)C(c1nnnn1Cc1ccccc1)N1CCC(C(N)=O)CC1` (stereo unspecified), with “inactive”; and `COc1ccc(Cl)cc1N(CC(=O)N1CCCCC1)S(C)(=O)=O`, with “inactive”. As for `COC(=O)c1cc(C(=O)CSc2nc(C)cc(C)n2)ccc1O`, the Potency result is “inactive”. Same read-out and setting: as for `O=[N+]([O-])c1ccccc1NCc1ccccc1Cl`, the entry is “inactive”; as for `CC(=O)c1nc(N2C(=O)C3CC=C(C)CC3C2=O)sc1C` (stereo unspecified), 2.51 µM (active). As to `CC(C)(C)c1cc(CN2CCN(CCC#N)CC2)cc(C(C)(C)C)c1O`, the Potency was 7.08 µM (active). Take `CCn1cc(-c2cc(C(=O)O)on2)c(C)n1`: the Potency entry is “inactive”. As for `Oc1c(C(c2ccccn2)N2CCOCC2)ccc2cccnc12` (stereo unspecified), the Potency entry was “inactive”. On to `COc1ccccc1NC(=O)CSc1nnc(C)n1CC1CCCO1` (stereo unspecified), for which the Potency result was “inactive”. With `O=C(O)CC(SCC(=O)Nc1ccc(Br)cc1)C(=O)O` (stereo unspecified), the Potency result is “inactive”.

With `Cn1cc(CCC(=O)NCc2ccc3c(c2)OCO3)c2ccccc21`, the Potency result is “inactive”.

In the case of `CCn1c(Cc2ccccc2)nnc1SCC(=O)Nc1ccccc1`, the Potency result is “inactive”. Still for that read-out and setting: then `COc1ccc(OC)c2[nH]c(=O)c(CCNC(=O)C(=O)c3c[nH]c4ccccc34)cc12`, with “inactive”; and `Nc1ccccc1Sc1cc(Cl)nnc1Cl`, with 25.1 µM (active); and `COc1c(C)cc(C(=O)C2CCCN(S(=O)(=O)c3c(C)noc3C)C2)cc1C` (stereo unspecified), with “inactive”. Same read-out and setting: as for `CCSc1nnc(NC(=O)c2ccc(C)cc2)s1`, the entry is “inactive”. On the same count and under the same terms, then `CCC(CC)C(=O)N1CC(=O)Nc2ccc(Br)cc2C1c1ccccc1` (stereo unspecified), with “inactive”; and `C/C(=N/NC(=O)c1ccn(C)n1)c1ccncc1`, with “inactive”.

As to `COc1ccc(/C(O)=C2/C(=O)C(=O)N(CC3CCCO3)C2c2ccc(OC)c(OC)c2)cc1` (stereo unspecified), the Potency result is “inactive”.

Take `NC(=O)COC(=O)c1sc2cc(F)ccc2c1Cl`: the Potency entry was “inactive”. With `Cc1ccc(NC(=O)Cn2c(=O)n(CCC(=O)NC3CCN(Cc4ccccc4)CC3)c(=O)c3ccccc32)cc1`, the Potency result is “inactive”. Still for that read-out and setting: as for `Cc1c(C=O)c2ccccc2n1CC(=O)O`, the entry is “inactive”; as for `O=C1c2ccccc2C(=O)N1c1ccccc1S(=O)C(F)(F)F` (stereo unspecified), “inactive”; as for `O=C(c1ccncc1)c1ccc([N+](=O)[O-])cc1`, “inactive”. Still for that read-out and setting: then `COC(=O)c1ccc2c(=O)n(CC3CCCO3)c(=S)[nH]c2c1` (stereo unspecified), with 1.78 µM (active).

As to `CN(C)/C=C1/Nc2ccccc2C1=O`, the Potency is 25.1 µM (active). The same measure, in the same setting: then `C/C(=N\NC(=O)c1cccnc1)c1ccc(-n2ccnc2)cc1`, with “inactive”. Still for that read-out and setting: as for `COC(=O)c1cc(NC(=O)c2ccco2)ccc1N1CCOCC1`, the entry is “inactive”. Still for that read-out and setting: as for `CC1=C(C(=O)Nc2ccccc2)C(c2cccs2)C(C#N)=C(SCC#N)N1` (stereo unspecified), the figure is 22.4 µM (active); as for `O=C(CSCc1c(F)cccc1Cl)NCC1CCCO1` (stereo unspecified), “inactive”; as for `CN(C)/N=C/c1cn(-c2ccccc2)nc1-c1cccnc1`, “inactive”. In the case of `COCCN(CCOC)S(=O)(=O)c1ccc(/C(O)=C(\C#N)c2nc3ccccc3[nH]2)cc1`, the Potency result is “inactive”. The same measure, in the same setting: as for `CC(C)N(C(=O)Cn1c(SCC(=O)N2CCN(c3ccccc3)CC2)nc2ccccc21)C(C)C`, the figure is 25.1 µM (active); as for `COc1ccc(N(CC(=O)Nc2ccc(C)cc2C)S(=O)(=O)c2ccccc2[N+](=O)[O-])c(OC)c1`, “inactive”. The same measure, in the same setting: then `O=C(COc1ccc(Cl)cc1[N+](=O)[O-])N1CCCCC1`, with “inactive”; and `Cc1c(NC(=O)CCC2CCCCC2)cc(C(=O)N2CCOCC2)cc1[N+](=O)[O-]`, with “inactive”. Still for that read-out and setting: then `COc1ccc2c(CC(=O)OCC(=O)NC(N)=O)coc2c1`, with “inactive”; and `COCCCN1C(=O)C(=O)/C(=C(/O)c2ccc3c(c2)CC(C)O3)C1c1cccnc1` (stereo unspecified), with 39.8 µM (active).

As to `Cc1ccccc1NC(=O)c1nn(-c2ccc(F)c(F)c2)ccc1=O`, the Potency entry was “inactive”. In the case of `CCc1ccc(-n2c(=S)sc3c(=O)n(-c4ccccc4OC)c(=S)[nH]c32)cc1`, the Potency is 12.6 µM (active). For `CCc1c(SCCC(=O)O)nc2ccccc2c1C`, the Potency result is “inactive”. On to `COc1cc(C(=O)N[C@@H](C)C(=O)NCc2ccco2)cc(OC)c1OC`, for which the Potency result was “inactive”. Same read-out and setting: as for `CCn1c2ccccc2c2cc(NC(=S)N3CCOCC3)ccc21`, the entry is “inactive”; as for `COc1cc(OC)c(-n2c(C)cc(C=O)c2C)cc1Cl`, 7.08 µM (active); as for `COc1ccc(C(=O)Oc2cc(/C=N/NS(=O)(=O)c3ccc(C)cc3)ccc2OC)cc1`, “inactive”. The same measure, in the same setting: as for `O=C(Nn1cnc2ccccc2c1=O)c1ccc([N+](=O)[O-])cc1Cl`, the entry is “inactive”.

Values taken from PubChem BioAssay AID1030 (National Center for Advancing Translational Sciences (NCATS), 2008).
